# This is a sample that favours compounds with a hit; in the whole collection about 12% have one here.
# JMJD2A Tudor: qHTS Assay for Inhibitors of JMJD2A-Tudor Domain; AlphaScreen JMJD2A-Tudor / H3K4me3 peptide binding; Lysine-specific demethylase 4A (Homo sapiens), O75164; 390,000 compounds, 4.4% hits; Potency, µM (series often up to 114 µM), without a hit: top-dose activity change, negative = inhibition, usual class: inhibitors; also: % is scaled to controls: 0 for no effect and ±100 for the full control effect; nearly all actives have a fitted effect of over 50% in size
# Target sequence (O75164 whole entry, looked up, the tested form may be a part): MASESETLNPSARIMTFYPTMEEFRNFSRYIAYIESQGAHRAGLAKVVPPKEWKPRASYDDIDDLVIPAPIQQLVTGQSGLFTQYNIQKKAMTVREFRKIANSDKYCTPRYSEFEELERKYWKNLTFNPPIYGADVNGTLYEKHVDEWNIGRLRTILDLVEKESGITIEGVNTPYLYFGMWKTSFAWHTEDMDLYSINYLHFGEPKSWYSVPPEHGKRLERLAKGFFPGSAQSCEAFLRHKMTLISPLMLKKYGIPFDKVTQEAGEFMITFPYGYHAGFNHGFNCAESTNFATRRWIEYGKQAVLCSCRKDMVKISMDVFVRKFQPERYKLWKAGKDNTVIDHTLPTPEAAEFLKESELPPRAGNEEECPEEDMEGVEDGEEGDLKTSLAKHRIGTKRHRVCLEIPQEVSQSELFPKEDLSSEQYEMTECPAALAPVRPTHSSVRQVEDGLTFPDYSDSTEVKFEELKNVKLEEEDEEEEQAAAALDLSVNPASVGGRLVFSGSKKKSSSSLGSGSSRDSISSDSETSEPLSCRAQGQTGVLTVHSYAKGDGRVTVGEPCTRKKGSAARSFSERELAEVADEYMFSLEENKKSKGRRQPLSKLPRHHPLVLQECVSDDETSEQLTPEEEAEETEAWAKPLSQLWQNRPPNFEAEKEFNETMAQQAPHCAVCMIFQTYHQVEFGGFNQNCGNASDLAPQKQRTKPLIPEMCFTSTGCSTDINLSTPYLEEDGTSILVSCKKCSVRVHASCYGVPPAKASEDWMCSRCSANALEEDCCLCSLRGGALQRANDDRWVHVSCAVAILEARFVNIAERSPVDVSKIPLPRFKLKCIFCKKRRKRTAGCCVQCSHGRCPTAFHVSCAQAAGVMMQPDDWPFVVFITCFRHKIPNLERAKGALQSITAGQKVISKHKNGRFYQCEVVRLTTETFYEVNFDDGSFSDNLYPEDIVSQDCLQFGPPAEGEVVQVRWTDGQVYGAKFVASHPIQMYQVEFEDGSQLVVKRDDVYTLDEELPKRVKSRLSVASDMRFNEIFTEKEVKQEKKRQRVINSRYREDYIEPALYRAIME
# L3MBTL1 block: qHTS Assay for the Inhibitors of L3MBTL1; Lethal(3)malignant brain tumor-like protein 1 (Homo sapiens), Q9Y468; AlphaScreen L3MBTL1–H3K9me1 peptide binding; Potency, µM (titrated, usually from 57.1 µM), inactives show at the highest dose activity, negative = inhibition, actives largely listed as inhibitors; 230,000 compounds, 0.66% hits; AID 485360, 2010; also: % is scaled to controls: 0 for no effect and ±100 for the full control effect; nearly all actives have a fitted effect of over 60% in size
#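 AlphaScreen assay: L3MBTL1 (50 nM final) was preincubated 30 min at room temperature with biotinylated H3(1-15)K9me1 peptide (75 nM final), then 30 min with library compounds; streptavidin donor and nickel chelate acceptor beads (10 ug/mL final) added, 30 min dark.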
# G9a inh: qHTS Assay for Inhibitors of Histone Lysine Methyltransferase G9a; 350,000 compounds, 8.8% hits; Potency, µM (series often up to 102 µM), without a hit: at the top dose activity, negative = inhibition, actives largely listed as inhibitors; G9a H3K9 monomethylation, AlphaScreen, 2 h; AID 504332, 2011; also: % is scaled to controls: 0 for no effect and ±100 for the full control effect; nearly all actives have a fitted effect of over 75% in size
#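 Compounds were preincubated with 20 nM G9a for 15 min, after which biotinylated H3K9 peptide (500 nM) and SAM (20 uM) started a 2 h room-temperature reaction. Monomethylated product was quantified by antibody-based AlphaScreen chemiluminescence.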
# Sfp inh: qHTS Assay for Inhibitors of Bacillus subtilis Sfp phosphopantetheinyl transferase (PPTase); Potency, µM, for inactives: largest response in the series, negative = inhibition, actives largely listed as inhibitors; Biochemical Sfp PPTase activity, qHTS; 4'-phosphopantetheinyl transferase ffp (Bacillus subtilis), Q9F4F7; AID 1490, 2009; 310,000 compounds, 3.5% hits;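 also: the enzyme is Sfp with the accession as filed and its product quenches rhodamine fluorescence; 0% = enzyme reaction without inhibitor and -100% = no enzyme wells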
#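 Buffer: 50 mM Hepes-Na pH 7.6, 10 mM MgCl2, 0.01% Nonidet P-40, 0.01% BSA. Enzyme 15 nM, pre-exposed to compound 15 min; substrates then added and fluorescence change tracked over 30 min.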
# BAZ2B inh: qHTS Assay for Inhibitors of BAZ2B | AlphaScreen BAZ2B-H3K14Ac peptide displacement | Bromodomain adjacent to zinc finger domain protein 2B (Homo sapiens), Q9UIF8 | Potency, µM (highest dose often 114 µM), without a hit: at the highest dose activity change, negative = inhibition, most hits filed as inhibitors | 360,000 compounds, 4.4% hits; also: % is scaled to controls: 0 for no effect and ±100 for the full control effect; nearly all actives have a fitted effect of over 60% in size
#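 Protein-peptide AlphaScreen: BAZ2B 50 nM, b-H3K14Ac 50 nM, 1x PBS pH 7.4 + 0.01% Tween-20. Preincubation 30 min RT; cpd 30 min RT (top 110 uM); beads 20 min RT, light-protected.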
# HP1b binding inh: HTS for Inhibitors of HP1-beta Chromodomain Interactions with Methylated Histone Tails. AlphaScreen HP1-beta / biotin-H3K9me3 peptide binding. Potency, µM (top dose mostly 114 µM), inactives show at the top dose activity change, negative = inhibition, actives largely listed as inhibitors. 390,000 compounds, 0.56% hits. AID 540317, 2011; also: nearly all actives have a fitted effect of over 70% in size
#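 HP1-beta protein (50 nM final) preincubated 30 min at room temperature with biotinylated H3(1-18)K9me3 peptide (50 nM) in PBS pH 7.4, 0.01% Tween-20, then compound added for 30 min. AlphaScreen streptavidin donor/nickel chelate acceptor beads (10 ug/mL final), 30 min dark, luminescence read.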
# The depositor's hits bear a star; ? = inconclusive; · = no result given; [ ] = another dose, or the depositor's remark. Calls follow the shape of the dose curve; as a rule, active = well fitted curve in the direction sought with a large enough effect; inconclusive = small, poorly fitted or top-dose-only effect, or another doubt; inactive = no such curve, though single readings can be large; an effect the other way counts as inactive or inconclusive. Potency is read from the fitted curve at half-maximal effect.
SMILES,JMJD2A Tudor,L3MBTL1 block,G9a inh,Sfp inh,BAZ2B inh,HP1b binding inh
COc1cccc(O)c1O,·,·,·,20µM*,·,·
CCOC(=O)c1c(C)oc2nc(C)nc(NCCc3ccc(OCC)cc3)c12,16%,·,-28%[59 µM],·,-2%[57.1 µM],52%
CN(C)CCCN(C(=O)c1ccc(S(=O)(=O)N(C)Cc2ccccc2)cc1)c1nc2cc3c(cc2s1)OCO3,50µM*,·,50µM*,?,?,-15%
CC(=O)N1CCC(=NNc2ccnc3cc(Cl)ccc23)CC1,-14%,-11%,28µM*,2%,?,42%
COc1ccc(-n2ncc(C(=O)N3CCN(C(=O)c4ccco4)CC3)c2C2CCN(C(=O)OC(C)(C)C)CC2)cc1,1%,·,-7%[59 µM],·,9%[57.1 µM],31%
O=C(COc1cccc2ccccc12)N/N=C/c1ccco1,-21%,·,·,-10%,?,18%
c1ccc(COc2ccc(OCCCN3CCCC3)cc2)cc1,20µM*,-7%,6.3µM*,-14%,50µM*,-9%
CCS(=O)(=O)c1ncc(Cl)c(C(=O)Nc2ccc(S(=O)(=O)N3CCC(C)CC3)cc2)n1,-30%,·,45µM*,-19%,-27%[57.1 µM],3%[57 µM]
O=C1CSC2(C(=O)N(Cc3ccccc3F)c3ccccc32)N1c1cccc(C(F)(F)F)c1 (configuration not stated),-20%,·,?,·,-18%,0%
COc1cccc(N2CC(C(=O)Nc3nnc(SCCC4OCCO4)s3)CC2=O)c1 (configuration not stated),-3%,·,28µM*,-12%,-15%,17%
CCC1S/C(=C(\C#N)C(=O)NCc2ccco2)N(c2ccc(F)cc2)C1=O (configuration not stated),-2%,1%,?,25µM*,-30%,37%
Cc1c2oc3c(C)ccc(C(=O)N[C@@H]4C(=O)N[C@H](C(C)C)C(=O)N5CCC[C@H]5C(=O)N(C)CC(=O)N(C)[C@@H](C(C)C)C(=O)O[C@@H]4C)c3nc-2c(C(=O)N[C@@H]2C(=O)N[C@H](C(C)C)C(=O)N3CCC[C@H]3C(=O)N(C)CC(=O)N(C)[C@@H](C(C)C)C(=O)O[C@@H]2C)c(N)c1=O,·,·,11µM*,-5%,·,·
CCOC(=O)c1c(NC(=O)c2ccc(S(=O)(=O)N(CC(C)C)CC(C)C)cc2)sc2c1CCN(CC)C2,-14%,·,0%[59 µM],·,12%,11%
COc1cn(CC(=O)Nc2ccccc2)c(CN2CCCCC2)cc1=O,1%,·,10%[59 µM],·,5%,36%
CCOc1c(Cl)cc(CNc2ccc3[nH]c(=O)[nH]c3c2)cc1OC,?,·,3.5µM*,·,-31%,-13%
C/C(CCN1CCCc2nc(C)c(C)cc21)=N\OC[C@@H](C)[C@H](OCc1ccccc1)C(C)C,·,·,·,-4%,·,·
CC[C@H](NC(=O)[C@H](CCCN=C(N)N)NC(=O)[C@H](Cc1c[nH]c2ccccc12)NC(=O)[C@@H](N)CS)C(=O)N[C@@H](CCCN=C(N)N)C(=O)N[C@@H](Cc1ccc(O)cc1)C(N)=O,·,·,·,-8%,·,·
Cc1cccc2nc(CSc3ccccc3N)cn12,-17%,·,·,·,·,31%
CCOc1ccccc1NC(=O)CC1SC(=N)N(c2ccccc2)C1=O (configuration not stated),·,6%,6%,-5%,-10%,·
O=C(O)/C=C/C(=O)Nc1ccc2c(c1)C(=O)c1ccccc1C2=O,-21%,·,45µM*,-6%,?,13%
CCOC(=O)C(=NCCCN(C)C)NNc1ccc(Br)cc1,-11%,4%,7.1µM*,17%,4%,-3%
COc1cccc(NC(=O)CN2C(=O)C3(SCC(=O)N3c3cc(C)cc(C)c3)c3ccccc32)c1 (configuration not stated),-20%,·,-8%[59 µM],·,1%[57.1 µM],9%
CCOc1ccc(-c2nnc(SCC(=O)Nc3ccc(C)cc3C)o2)cc1,79µM*,·,-6%[59 µM],·,-4%,27%
O=c1[nH][nH]cc1C=Nc1ccccc1O,-25%,-28%,65%[12.7 µM],12%,40µM*,50%
O=C(Nc1nc2n(n1)C(c1ccc(F)cc1)C=C(c1ccc(Cl)cc1)N2)c1ccc([N+](=O)[O-])cc1 (configuration not stated),-16%,·,-32%[59 µM],·,-2%,5%

# Screening results from PubChem BioAssay.
